According to PubChem BioAssay (NCI):
Compounds without any hit were thinned out: in the full panel of roughly 83,000, 20% have a hit.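 A percent growth of 40 corresponds to 60% growth inhibition; 0 means no net growth; -100 means all cells died. Active threshold: below 10.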 Unmarked numbers belong to inactive results. Active and inactive are the calls of the source.

Each molecule was assayed on SW-620 colon (assay: NCI-60 one-dose screen, 48 h (100 = growth as untreated, 0 = no growth, -100 = all killed)). Settings: 10 µM unless noted.
Experimental: Growth inhibition of the SW-620 human tumor cell line is measured as a screen for anti-cancer activity. Cells are grown in 96 well plates and exposed to the test compound for 48 hours. Compounds are tested at a single concentration, which is 10^-5 M for most compounds. The reported endpoint is percent growth (GI% or GIPRCNT), where numbers from 0 - 100% represent growth inhibition, and numbers from -100% - 0 represent cell death. For example, a value of 40 represents 60% growth inhibition. A value of 0 means no net growth occurred over the course of the experiment. A value of -40 indicates 40% of cells at the beginning of the experiment died by the end of the experiment. A value of -100 means all cells are dead at the end of the experiment.
NCI-60 Human Tumor Cell Lines Screen was performed using the standard one-dose NCI protocol, which is described in more detail at https://dtp.cancer.gov/discovery_development/nci-60/default.htm.
Compounds with GIPRCNT values below 10 were considered active. Activity score was based on GIPRCNT using the following formula: […]
Score is 0 for GIPRCNT values of 100 or above, 50 for GIPRCNT values of 0, and 100 for GIPRCNT values of -100.

**Q.** With `C/C(=N\Nc1ccc(S(N)(=O)=O)cc1)c1ccc(N=Nc2c(Nc3ccccc3)[nH][nH]c2=O)cc1` as the molecule, how does the growth read?
**A.** The growth was 18.1%.

**Q.** For `Cc1cccc(Nc2nc3ccccc3nc2/C=C/c2ccc(F)cc2)c1`, which growth is on record?
**A.** The growth was 88.2%.

**Q.** With `C=C1CCC2C3(C)COC(c4ccc(F)cc4)OC3CCC2(C)C1CC(O)C1=CCOC1=O` (stereo not given) as the molecule, how does the growth read?
**A.** The growth was 2.53% (active).

**Q.** For `Cc1cccc(-c2nc(Nc3cccc(S(N)(=O)=O)c3)c3ccccc3n2)c1`, which growth is on record?
**A.** The growth was 67.6%.

**Q.** How did the growth turn out when `O=C(COc1ccc(NC(=O)Nc2ccc(Cl)c(Cl)c2)cc1)N=Nc1c(O)[nH]c2ccc(Br)cc12` was run?
**A.** The growth was -21.2% (active).

**Q.** How did the growth turn out when `CC1(C)CC[C@]2(C(=O)O)CC[C@]3(C)C(=CCC4[C@@]5(C)C[C@@H](O)[C@@H]6OC(c7ccccc7F)OC[C@@]6(C)C5CC[C@]43C)C2C1` (stereo not given in full) was run?
**A.** Its growth is 14.6%.

**Q.** How did the growth turn out when `COc1ccc(C(=O)/C=C/c2cccnc2)cc1S(N)(=O)=O` was run?
**A.** The growth was 13.2%.

**Q.** With `COc1ccc2[nH]cc(-c3nnc(N)nc3-c3cn(C)c4ncc(Br)cc34)c2c1` as the molecule, how does the growth read?
**A.** Its growth is 87.9%.

**Q.** With `C=C1CCC2C3(C)COC(c4ccccc4)OC3CCC2(C)C1CC(NCc1ccccc1)C1=CCOC1=O` (stereo not given) as the molecule, how does the growth read?
**A.** The growth was 89.8%.

**Q.** For `Cc1cc2nc3c([nH]c2cc1C)c1ccc(=O)cc1n3CCN(C)C`, which growth is on record?
**A.** The growth was 22.6%.

**Q.** With `COc1ccc(-c2nc(SC(C)C)nc(NCCc3c[nH]c4ccccc34)c2C#N)cc1` as the molecule, how does the growth read?
**A.** Its growth is 32.9%.

**Q.** Which growth does the source give for `CC(C)Sc1nc(NCCc2c[nH]c3ccccc23)c(C#N)c(-c2ccc(F)cc2)n1` here?
**A.** The growth was 6.5% (active).

**Q.** With `COc1ccc2[nH]c(O)c(N=NC(=O)Cn3c(-c4ccccc4)nc4cc(C)ccc43)c2c1` as the molecule, how does the growth read?
**A.** The growth was 47.2%.

**Q.** With `O=C(Cn1c(/C=C/c2ccccc2)nc2ccccc2c1=O)Nc1ccc(Cl)cc1` as the molecule, how does the growth read?
**A.** Its growth is 72.1%.

**Q.** `COc1cc(/C=C/C(=O)c2ccc(C)cc2)ccc1Oc1nc(Nc2ccc(F)cc2)nc(N(C)C)n1` was tested. Which growth did it give?
**A.** Its growth is 6.82% (active).

**Q.** With `Cn1cc(-c2cc3nc(-c4cn(C)c5ncc(Br)cc45)cc(N)n3n2)c2cc(Cl)ccc21` as the molecule, how does the growth read?
**A.** The growth was -81.5% (active).

**Q.** With `CC(=O)Nc1cccc(-c2nc3cc(-c4ccc(O)cc4)ccc3n2C)c1` as the molecule, how does the growth read?
**A.** Its growth is 79.3%.

**Q.** For `O=C(COc1ccc(NC(=O)Nc2ccc(Cl)cc2)cc1)N/N=C/c1ccccc1`, which growth is on record?
**A.** The growth was -75.2% (active).

**Q.** How did the growth turn out when `CC(=O)Nc1ccc(-n2cnc3ccc(-c4ccc(O)cc4)cc32)cc1` was run?
**A.** The growth was 39.2%.

**Q.** How did the growth turn out when `Clc1ccc(-c2ccc(OCCCN3CCN(c4ccncc4)CC3)cc2)cc1` was run?
**A.** The growth was -8.83% (active).

**Q.** For `COc1ccc(NC(=O)Cn2c3c(sc2=O)[C@H]2[C@@H](O)[C@@H](O)[C@H](O)[C@@H]2CS3)cc1`, which growth is on record?
**A.** The growth was 105%.

**Q.** Which growth does the source give for `CN1CCN(c2ccc3c(c2)nc(NNC(=O)c2cnccn2)c2cccn23)CC1` here?
**A.** Its growth is 9.85% (active).

**Q.** Which growth does the source give for `O=C(NN1C(=O)/C(=C/C=C/c2ccc([N+](=O)[O-])o2)SC1=S)c1cccc(O)c1` here?
**A.** The growth was -71.1% (active).

**Q.** For `O=C(CN1C(=O)/C(=C/c2ccccc2Cl)SC1=S)N1CCOCC1`, which growth is on record?
**A.** Its growth is 38.6%.

**Q.** For `CC1CN(c2oc(-c3ccc([N+](=O)[O-])cc3)nc2C#N)CC(C)O1` (stereo not given), which growth is on record?
**A.** Its growth is 102%.

**Q.** How did the growth turn out when `COc1c(F)ccc(C(=O)Nc2ccc3nc(NC(=O)C4CCCN(S(=O)(=O)c5ccc(C(F)(F)F)cc5)C4)sc3c2)c1F` (stereo not given) was run?
**A.** Its growth is 95.1%.

**Q.** How did the growth turn out when `CC(=O)Nc1ccc(-n2cnc3cc(-c4ccc(O)cc4)ccc32)cc1C(F)(F)F` was run?
**A.** Its growth is 22.3%.

**Q.** With `C#C[C@]1(O)CC[C@H]2[C@@H]3CC=C4c5sc(-c6ccc([N+](=O)[O-])cc6)nc5CC[C@]4(C)[C@H]3CC[C@@]21C` as the molecule, how does the growth read?
**A.** Its growth is -12.5% (active).

**Q.** `Cc1cc2c(cc1Cl)C(=O)/C(=C/c1ccc(F)cc1)O2` was tested. Which growth did it give?
**A.** The growth was 111%.

**Q.** With `CC(=O)Nc1ccc(C(=O)NC(=S)Nc2ccc(S(N)(=O)=O)cc2)cc1` as the molecule, how does the growth read?
**A.** Its growth is 98%.

**Q.** `CCCSc1nc(NCCc2c[nH]c3ccccc23)c(C#N)c(-c2ccc(F)cc2)n1` was tested. Which growth did it give?
**A.** The growth was 55.7%.

**Q.** How did the growth turn out when `Cc1nc(Nc2ncc(C(=O)Nc3c(C)cccc3Cl)s2)cc(N2CCN(CCCNC(=O)COc3ccc(C4CCC(=O)NC4=O)cc3)CC2)n1` (stereo not given) was run?
**A.** The growth was 118%.

**Q.** For `COc1ccc(Cc2nn(CC(=O)N/N=C/c3ccc(F)cc3)c(=O)c3c(C)noc23)cc1`, which growth is on record?
**A.** The growth was 61.4%.

**Q.** `CC12CC[C@@H]3[C@]4(C)COC(c5cn[nH]c5-c5cccc(Cl)c5)O[C@@H]4CC[C@@]3(C)[C@@H]1CC(C1=CCOC1=O)O2` (stereo not given in full) was tested. Which growth did it give?
**A.** Its growth is 50.6%.

**Q.** `Cc1ccc(C(=O)CSc2nc3ccc(C)cc3c(=O)n2-c2ccc(F)cc2)cc1` was tested. Which growth did it give?
**A.** The growth was 89%.

**Q.** `NS(=O)(=O)c1ccc(CCNC(=O)CSc2ccc(-c3ccc(Br)cc3)nn2)cc1` was tested. Which growth did it give?
**A.** The growth was 72.2%.

**Q.** How did the growth turn out when `COc1cc(NC(=O)c2cccc(C3CCc4c(cc(OC)c(OC)c4OC)O3)c2)cc(OC)c1OC` (stereo not given) was run?
**A.** The growth was 46.1%.

**Q.** With `O=C(c1ccc(Cl)cc1)c1ccc(OCCCN2CCN(c3ccncc3)CC2)cc1` as the molecule, how does the growth read?
**A.** Its growth is 19.5%.

**Q.** `COc1cc2oc(-c3cccc(C(=O)Nc4ccc(Cl)cc4)c3)cc(=O)c2c(OCCNC(=O)[C@H](CO)NC(=O)OC(C)(C)C)c1OC` was tested. Which growth did it give?
**A.** Its growth is 33.7%.

**Q.** Which growth does the source give for `COc1ccc(/C=C/c2nc3ccccc3n3c(-c4ccc(Cl)cc4)nnc23)cc1` here?
**A.** Its growth is 99.2%.
